From ChEMBL document CHEMBL3988442, “University of Dundee, Small-Polar-MMV Screening Library” (2021)
About 440 (0.52%) of roughly 85,000 compounds showed an effect of 50% or more. For the sample, strong results were picked, then their nearest neighbours and some compounds at random.

Test: In vitro enzyme assay to detect hydrolysis of chlorophenol red-beta-D-[…] directly proportional to the number of Toxoplasma stably expressing beta-galactosidase
Assay type: functional, organism-based, Toxoplasma gondii
Parameters: scale not given: in the data most compounds retested in dose-response had high values

| Compound | Percent Effect (50 µM) [%] | Percent Effect (10 µM) [%] |
| --- | --- | --- |
| COC[C@@H]1CCC[C@]12CN(Cc1cccc(C)n1)CCO2.O=C(O)C(F)(F)F.O=C(O)C(F)(F)F | – | -5.738 |
| O=C(C[C@@H]1COC[C@H]2CN(Cc3ccncc3)C[C@@H]12)N1CCCC1 | – | 95.78 |
| Cc1nc(CO[C@H]2CN(Cc3ccccn3)[C@@H]3CCCO[C@H]23)cs1.O=C(O)C(F)(F)F.O=C(O)C(F)(F)F | – | 12.48 |
| C1CC(NC2COC2)CCO1 | 12.23 | – |
| CC1CN(C)CCN1Cc1nc(N)nc(N(C)C)n1 (configuration not stated) | 17 | – |
| OCC1CCC2(CCCC2)CN1 (configuration not stated) | 23.34 | – |
| C[C@@H]1CN(Cc2ccsc2)C[C@]12CCN(Cc1cccnc1)C2=O.O=C(O)C(F)(F)F.O=C(O)C(F)(F)F | – | -1.478 |
| Cc1noc(C)c1CC(=O)N1CCN(C(C)(C)C)CC1 | 6.08 | – |
| CO[C@H]1CCN(c2ncc(F)cn2)[C@@H]2CN(Cc3ccco3)C[C@H]12.O=C(O)C(F)(F)F.O=C(O)C(F)(F)F | – | 10.96 |
| CCOC[C@@H]1CCC[C@@]12CN(Cc1cccnc1)CCO2 | – | -14.2 |
| O=C(N[C@H]1COC[C@@H]1N1CCCC1)c1c[nH]nc1C1CCCCC1 | – | 7.68 |
| Cc1cnc(N2CCNCC2)s1 | 5.738 | – |
| O=C1CC(c2cccnc2)=NCCN1 | 42.08 | – |
| CN1CCN(c2cccc(C#N)n2)CC1 | 4.938 | – |
| O=C(O)C(F)(F)F.O=C(O)[C@]12CCCN(C3CCOC3)C[C@H]1CN(c1ncccn1)C2 (some centres not stated) | – | 3.821 |
| CC(C)CC(=O)NC1CC2(CCN(CCF)CC2)Oc2ccccc21.O=C(O)C(F)(F)F (configuration not stated) | – | -26.74 |
| NC1CCN(CC(F)F)C1 (configuration not stated) | -7.731 | – |
| CN1CCN(c2ncnc3ccsc23)CC1 | -1.262 | – |
| c1nc(N2CCOCC2)nc2c1COCC21CCN(CC2CC2)C1 (configuration not stated) | – | 63.85 |
| CC(=O)N1N=C(c2cccnc2)CC1c1ccco1 (configuration not stated) | 88.79 | – |
| CC1CNCCN1c1cccc2cnccc12 (configuration not stated) | 3.081 | – |
| CO[C@@H]1CCN(Cc2ccccn2)[C@@H]2CN(Cc3ccco3)C[C@@H]21.O=C(O)C(F)(F)F.O=C(O)C(F)(F)F.O=C(O)C(F)(F)F | – | 93.58 |
